Results as given in PubChem BioAssay (NCATS).
“And” between values parts separate entries of the source, which are not always exact repeats. Equal entries are not always repeated. Inconclusive results are not listed. Where a call stands in place of a potency, no number is given. The source made the active and inactive calls. Calls follow the shape of the full dose curve.

Experiments:
[1] = Cytotoxicity counterscreen for inhibitors of SARS-CoV-2 cell entry (AID 1645845); also: nearly all actives have a fitted effect of over 50% in size
How it was run: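 Counterscreen run in the same HEK293-ACE2 line as the pseudotyped-particle entry assay, without particles. Viability after 48 h at 37 C was read as ATP luminescence, scaled between cell-containing and cell-free wells.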

[2] = Primary qHTS to identify inhibitors of SARS-CoV-2 cell entry (AID 1645846); details: activity change, negative = inhibition: at 57.1 µM (top of the series) unless noted; also: nearly all actives have a fitted effect of over 45% in size; also: potency is read from the fitted curve at half-maximal effect
How it was run: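 HEK293-ACE2 (Expi293F, stable hACE2), 1500 cells/well, o/n 37C; cpd 23 nL pin, 1 h; MLV-PP w/ SARS-CoV-2-S (Wuhan-Hu-1, Δ19 C-term); 48 h 37C; Bright-Glo luminescence; normalized vs S-PP and bald PP.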

Compound | Potency [1] | activity change, negative = inhibition [2] | Potency [2]
CCN[C@H]1CN(CCCOC)S(=O)(=O)c2sc(S(N)(=O)=O)cc21 | inactive | -6.75% | –
CCCCC(CC)COC(=O)c1ccccc1O (configuration not stated) | inactive | – | inactive
CC(C)C(=O)c1c(C(C)C)nn2ccccc12 | inactive | – | inactive
O=c1[nH]c(=O)n([C@H]2C[C@H](O)[C@@H](CO)O2)cc1F | inactive | -90.3% and -94.8% | –
C#C[C@]1(O)CC[C@H]2[C@@H]3CCc4cc(OC5CCCC5)ccc4[C@H]3CC[C@@]21C | inactive | -15.1% | –
COC(=O)c1ccc(O)cc1 | inactive | – | inactive
NCC(=O)CCC(=O)O | inactive | -19.8% | –
Cc1cc(O)cc2c1O[C@](C)(CCC[C@H](C)CCC[C@H](C)CCCC(C)C)CC2 | inactive | – | inactive
Cc1ccc(Cl)c(Nc2ccccc2C(=O)O)c1Cl | inactive | -1.76% | –
NC(N)=NS(=O)(=O)c1ccc(N)cc1 | inactive | – | inactive
Cc1c(N(C)CS(=O)(=O)O)c(=O)n(-c2ccccc2)n1C | inactive | 1.77% | –
COc1cc(C)nc(-n2nc(C)cc2OC)n1 | inactive | – | inactive
CNCCCC12CCC(c3ccccc31)c1ccccc12 | inactive | – | 28.2 µM (active)
NC(=O)c1cccnc1 | inactive | -15.2% | –
CCCCC(=O)OCC(=O)[C@H]1[C@H](C)C[C@H]2[C@@H]3C[C@H](F)C4=CC(=O)C=C[C@]4(C)[C@@]3(F)[C@@H](O)C[C@@]21C | inactive | – | inactive
CN1C[C@@H]2C[C@H]1CN2c1cc2c(cc1F)c(=O)c(C(=O)O)cn2C1CC1 | inactive | -27.1% [at 27.1 µM] | –
